The supplement of paper PMC9023506
Structures can show the parent of a compound that is named as a salt.

Tested on: Danio rerio larvae (5 dpf)
Test: optomotor response to blue moving lines, difference vs DMSO (percentage points (treated minus DMSO)); higher = more of the behaviour than the DMSO vehicle control
Conditions: 10 µM; exposure time: 3 h pre-incubation + 3 h imaging
Method: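 5-dpf wild-type zebrafish larvae were imaged in 96-well plates. They were treated with 190 Tocris FDA-approved drugs at 10 µM (1 µl/ml DMSO) for 3 h before and 3 h during imaging at 28.5 °C, 48 larvae per drug. Automated image analysis gave % time moving and optomotor responses. Values are drug group mean minus DMSO vehicle mean (n=844), in percentage points, for 10 behaviours.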

SMILES | optomotor response to blue moving lines
CN1C[C@H](C(=O)N[C@]2(C)O[C@@]3(O)[C@@H]4CCCN4C(=O)[C@H](Cc4ccccc4)N3C2=O)C[C@@H]2c3cccc4[nH]cc(c34)C[C@H]21 [Dihydroergotamine mesylate] | 12.8
CCN(C)C(=O)Oc1cccc([C@H](C)N(C)C)c1 [Rivastigmine tartrate] | 1.1
COc1ccc(C(CN(C)C)C2(O)CCCCC2)cc1 (configuration not stated) [Venlafaxine hydrochloride] | 3.9
N[C@@H]1C[C@H]1c1ccccc1 [Tranylcypromine hydrochloride] | 13.5
CC[C@@H](C(N)=O)N1CCCC1=O [Levetiracetam] | 6.19
CC(O)(CS(=O)(=O)c1ccc(F)cc1)C(=O)Nc1ccc(C#N)c(C(F)(F)F)c1 (configuration not stated) [Bicalutamide] | -16.6
O=c1[nH]c2ccccc2n1C1CCN(CCCC(c2ccc(F)cc2)c2ccc(F)cc2)CC1 [Pimozide] | -7.76
COc1cc2c(cc1OC)C1CC(=O)C(CC(C)C)CN1CC2 (configuration not stated) [Tetrabenazine] | -7.81
C=CCN1C[C@H](C(=O)N(CCCN(C)C)C(=O)NCC)C[C@@H]2c3cccc4[nH]cc(c34)C[C@H]21 [Cabergoline] | -0.85
Cc1cccc([C@H](C)c2c[nH]cn2)c1C [Dexmedetomidine hydrochloride] | -12.4
CC(C)C[C@H]1C(=O)N2CCC[C@H]2[C@]2(O)O[C@](NC(=O)[C@@H]3C=C4c5cccc6[nH]c(Br)c(c56)C[C@H]4N(C)C3)(C(C)C)C(=O)N12 [Bromocriptine mesylate] | -29.3
C=C1C[C@@H]2[C@H](CC[C@]3(C)C(=O)CC[C@@H]23)[C@@]2(C)C=CC(=O)C=C12 [Exemestane] | -2.19
